Source: PubChem
PLK1 PBD block – inhibitors of human PLK1 polo-box domain binding; P53350; Plk1 PBD binding of FITC phosphopeptide, fluorescence polarization; Potency, µM, without a hit: max response, negative = inhibition, hits mostly inhibitors; 2.8% of 360,000 active; note: series mostly up to about 57 µM; % is set by controls: 0 for no effect and ±100 for the full control effect; nearly all actives have a fitted effect of over 65% in size
JMJD2A Tudor inh – JMJD2A Tudor domain (human) inhibition. O75164. AlphaScreen JMJD2A-Tudor / H3K4me3 peptide binding. Potency, µM (series often up to 114 µM), without a hit: at the highest dose activity change, negative = inhibition, hits mostly inhibitors. 4.4% of 390,000 active. AID 504339; note: % is set by controls: 0 for no effect and ±100 for the full control effect; nearly all actives have a fitted effect of over 50% in size
Target sequence (O75164 whole entry, looked up, the tested form may be a part): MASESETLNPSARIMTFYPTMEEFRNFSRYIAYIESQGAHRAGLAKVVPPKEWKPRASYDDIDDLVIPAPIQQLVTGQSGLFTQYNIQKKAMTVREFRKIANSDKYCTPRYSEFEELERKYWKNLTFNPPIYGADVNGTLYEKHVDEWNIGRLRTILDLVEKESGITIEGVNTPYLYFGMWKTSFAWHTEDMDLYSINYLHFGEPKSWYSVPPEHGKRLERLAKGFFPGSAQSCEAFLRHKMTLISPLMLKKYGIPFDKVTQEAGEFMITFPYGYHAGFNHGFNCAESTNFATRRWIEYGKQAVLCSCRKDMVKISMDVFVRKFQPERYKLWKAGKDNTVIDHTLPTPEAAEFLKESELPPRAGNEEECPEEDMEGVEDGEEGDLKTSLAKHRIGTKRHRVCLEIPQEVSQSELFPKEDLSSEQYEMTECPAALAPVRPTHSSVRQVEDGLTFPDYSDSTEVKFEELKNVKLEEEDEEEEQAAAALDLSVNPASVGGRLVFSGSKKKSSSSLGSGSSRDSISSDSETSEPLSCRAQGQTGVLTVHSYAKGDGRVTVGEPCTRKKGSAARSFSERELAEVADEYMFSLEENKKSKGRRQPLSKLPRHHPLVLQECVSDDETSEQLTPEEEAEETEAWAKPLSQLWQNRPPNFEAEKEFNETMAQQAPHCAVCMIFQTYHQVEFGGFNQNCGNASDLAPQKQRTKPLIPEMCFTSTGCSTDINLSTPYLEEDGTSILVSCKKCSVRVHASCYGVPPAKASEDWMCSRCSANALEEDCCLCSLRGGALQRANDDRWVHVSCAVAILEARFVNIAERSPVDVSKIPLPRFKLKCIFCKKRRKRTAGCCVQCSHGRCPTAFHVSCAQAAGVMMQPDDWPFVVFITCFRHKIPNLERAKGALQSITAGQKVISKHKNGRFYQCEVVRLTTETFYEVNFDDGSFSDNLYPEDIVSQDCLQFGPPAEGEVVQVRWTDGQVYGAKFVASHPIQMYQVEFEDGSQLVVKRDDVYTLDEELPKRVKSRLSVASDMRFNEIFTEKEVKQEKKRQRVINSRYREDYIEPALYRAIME
BAZ2B block – blocks human BAZ2B. AlphaScreen BAZ2B-H3K14Ac peptide displacement. Potency, µM (top dose mostly 114 µM), without a hit: top-dose activity change, negative = inhibition, hits mostly inhibitors. 4.4% of 360,000 active. AID 504333; note: % is set by controls: 0 for no effect and ±100 for the full control effect; nearly all actives have a fitted effect of over 60% in size
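Protein-peptide AlphaScreen: BAZ2B 50 nM, b-H3K14Ac 50 nM, 1x PBS pH 7.4 + 0.01% Tween-20. Preincubation 30 min RT; cpd 30 min RT (top 110 uM); beads 20 min RT, light-protected.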
HP1b chromo inh – inhibitors of HP1-beta chromodomain binding to methylated histone tails; P83916; AlphaScreen HP1-beta / biotin-H3K9me3 peptide binding; Potency, µM (top dose mostly 114 µM), for inactives: at the top dose activity change, negative = inhibition, most hits filed as inhibitors; 0.56% of 390,000 active; note: nearly all actives have a fitted effect of over 70% in size
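AlphaScreen: HP1-beta (50 nM) preformed 30 min with biotin-H3(1-18)K9me3 peptide (50 nM) in PBS pH 7.4, 0.01% Tween-20. Compound added for 30 min at RT, then streptavidin donor/nickel chelate acceptor beads (10 ug/mL) for 30 min.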
12-LOX inh – blocks human arachidonate 12S-lipoxygenase | Potency, µM (titrated, usually from 108 µM), without a hit: top-dose activity change, negative = inhibition, usual class: inhibitors | P18054 | 1.1% of 580,000 active | AID 1671190 | purified 12hLO, xylenol orange hydroperoxide absorbance; note: % is set by controls: 0 for no effect and ±100 for the full control effect
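Purified human 12hLO at 150 nM in 25 mM Hepes, 0.01% Triton X-100, pH 7.0, preincubated 15 min at room temperature with compound. Reaction started with 40 uM arachidonic acid, 30 min at room temperature. Hydroperoxide measured by Fe-xylenol orange, 573/405 nm absorbance ratio.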
G9a inh – inhibitors of human histone lysine methyltransferase G9a. Potency, µM (titrated, usually from 102 µM), for the others: at the top dose activity, negative = inhibition, actives largely listed as inhibitors. 8.8% of 350,000 active. Q96KQ7. G9a H3K9 monomethylation, AlphaScreen, 2 h; note: % is set by controls: 0 for no effect and ±100 for the full control effect; nearly all actives have a fitted effect of over 75% in size
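Readings reflect AlphaScreen signal from monomethyl-H3K9 antibody detection. HMT at 20 nM; substrate b-H3K9 500 nM; cofactor SAM 20 uM; 2 h RT reaction; compounds tested as titrations in qHTS with 15 min preincubation.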
An asterisk follows results filed as active; ? = inconclusive; . = no result shown; ! = not active in a repeat; [ ] = dose if it differs, or a comment. A selection: hits, their analogues and other compounds. The true share with any hit is near 9%. Calls come from the whole dose curve; as a rule, active = well fitted curve in the direction sought with a large enough effect; inconclusive = small, poorly fitted or top-dose-only effect, or another doubt; inactive = no such curve, though single readings can be large; an effect the other way counts as inactive or inconclusive. Potency is the fitted concentration of half-maximal effect.

SMILES | PLK1 PBD block | JMJD2A Tudor inh | BAZ2B block | HP1b chromo inh | 12-LOX inh | G9a inh
O=C(NC(=S)Nc1ccc(N2CCOCC2)c(Cl)c1)c1cncc(Br)c1 | -14% | ? | ? | ? | ? | -10%[59 µM]
Cc1ccc2nc(-c3ccccc3)oc(=O)c2c1 | -14% | 4% | 13% | 38% | 18% | -7%
CC(C)(C)NCCOCCOc1ccccc1-c1ccccc1 | -7% | 1.8µM* | 22µM* | 22µM* | -24% | 3.5µM*
CCOC(=O)c1c(C2CCN(C(=O)OCC)CC2)nc2ccccn12 | -9% | -21% | -1% | 21% | 6% | -15%
CC(N)=NCCCC[C@@H](N)C(=O)O | . | . | . | . | . | 10µM*!
CCOc1cc(C(C(=O)NCC2CCCO2)N(C(=O)Cn2nnc3ccccc32)c2ccc(OC)c(OC)c2)ccc1O (configuration not stated) | 0% | 13% | -1% | 21% | -2% | 45µM*
CCOc1ccc(-c2nc(CSCC(=O)N3CCN(c4cccc(OC)c4)CC3)c(C)o2)cc1 | -11% | 56µM* | ? | ? | 0% | ?
CCN1C(=O)CCN(C(=O)c2ccc(OC)cc2)CC12CCOCC2 | . | . | . | . | 16% | .
CCN1/C(=C2/SC(=S)NC2=O)Sc2ccccc21 | -6% | -24% | -13% | 53% | ? | 8.9µM*
Cc1ccccc1-c1noc(-c2cccs2)n1 | 6% | 174% | 26% | 313% | 0% | 46%
Cc1cc2c3c([nH]c2cc1S(=O)(=O)NCc1ccc(CN2CCCCCC2)o1)CC(C)(C)CC3=O | ? | ? | -14%[57.1 µM] | -8% | -21% | -9%
O=C(CSC1CCCCC1)c1ccccc1Br | . | . | . | . | 35µM* | .
O=C(Nc1cc(Cl)ccc1N1CCOCC1)c1ccc(Br)o1 | 0% | -3% | ? | 22% | . | 25µM*
COc1ccc(C(=O)ON=C2C=C(C)C(=O)C(C)=C2)cc1 | -14% | -1% | -12% | 31% | -3% | 6%
NS(=O)(=O)c1ccc(CCNCC(=O)N2CCC(Cc3ccccc3)CC2)cc1 | ? | -35%[11.4 µM] | 56µM* | -12% | -22% | .
CCCOc1ccc(C2=NC(c3ccc(F)cc3)=Nc3ccc(OC)cc3N2)cc1 | . | ? | 10µM* | 2% | -12% | -23%[59 µM]
O=C(C1CCCN(Cc2ccc3c(c2)OCO3)C1)N1CCCC1 (configuration not stated) | 3% | 40µM* | 56µM* | ? | ? | 10µM*
CCCn1c(Oc2ccccc2Cl)nc2c1c(=O)n(C)c(=O)n2C | . | . | . | . | 5% | .
CCCCn1c(N)c(N(CCOC)C(=O)CSCc2c(C)noc2C)c(=O)[nH]c1=O | -1% | -10% | -17% | 34% | ? | -3%
Cc1ccc(C(c2sc3ncnn3c2O)N2CCC(C)CC2)cc1 (configuration not stated) | 4% | 1% | -4% | 44% | 6% | -2%[59 µM]
COc1ccc(Nc2ccc(S(=O)(=O)N3CCCCCC3)cc2[N+](=O)[O-])cc1 | -5% | 6.3µM* | 10µM* | 25µM* | -1% | 11µM*
O=C(CCNC(=O)c1ccco1)NCc1ccccc1 | 0% | -13% | 5% | 37% | 0% | 8%
CN1C(=O)CC(c2ccc(Cl)cc2)C2=C1CC(C)(C)CC2=O (configuration not stated) | . | . | . | . | 22% | .
COc1ccc(-n2ncc(C(=O)Nc3ccc(C)cc3Cl)c2C2CCN(C(=O)OC(C)(C)C)CC2)cc1 | . | -14% | 0%[57.1 µM] | 38% | -16% | -5%[59 µM]
Cc1cc(-c2csc(NC(=O)c3ccc(C#N)cc3)n2)c(C)n1Cc1ccccc1 | -10% | -26% | 8% | 29% | -8% | 45µM*
CCSc1ccc(-c2ccco2)nn1 | -9% | -17% | -25% | 19% | -12% | 18µM*
COc1ccc2c(C)c(CCC(=O)NCc3ccc(S(=O)(=O)N(C)C)cc3)c(=O)oc2c1 | . | . | . | . | 41% | .
CCCSc1nnc(NC(=O)CSc2sc3c(O)cc(=O)[nH]c3c2C#N)s1 | 17µM* | 56µM* | 40µM* | -30% | 50µM* | 11µM*
